The subject of assay [1] is PRMT1 (protein arginine N-methyltransferase 1). Description: small molecules binding arginine methyltransferase PRMT1 – biochemical, small-molecule microarray, 635 nm fluorescence, primary screen (AID 1088).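 Further: binding of Prmt1 protein to compounds spotted on small-molecule microarray slides.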 Particulars: higher = more signal.
The nature of assay [2]: growth effects on S. cerevisiae YJM789 – YJM789 clinical isolate, OD600, 24 h, basal, primary screen (AID 1089).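 Further: growth of clinical yeast isolate S. cerevisiae YJM 789 seeded 1000 cells per well; test concentration not given here.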 The conditions noted are these: higher = more signal, called active from +8 up or from −8 down.
Assay [3] can be described thus: S. pombe growth modifiers, basal conditions – strain 972, OD600, 24 h, no modulator, primary screen (AID 1090).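 Further: basal condition with compound alone and no growth modifier present; test concentration not given here.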 Particulars: S. pombe 972 growth, higher = more signal, called active from +8 up or from −8 down.
Assay [4] can be described thus: budding yeast growth modifiers under rapamycin – strain BY4716, OD600, 96 h, primary screen (AID 1091). Further: test concentration not given here. The conditions noted are these: S. cerevisiae BY4716 + rapamycin, higher = more signal, called active from +8 up or from −8 down.
Assay [5] addresses Torsin-1A-interacting protein 2 (Homo sapiens) (UniProt Q8NFQ8). Briefly: small molecules binding lysate-expressed LULL1 – cell lysate, human LULL1 lysate, 635/667 nm fluorescence, primary screen (AID 1092).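 Further: probe is lysate of COS7 cells overexpressing human LULL1; score merges per-feature 667 nm fluorescence with signal-to-noise.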 Particulars: small-molecule microarray, hLULL1 lysate binding, 635 nm fluorescence; higher = more signal.
A short description of assay [6]: optical density change of DRC41 E. coli – strain DRC41, OD650, 24 h, E. coli filamentation project, primary screen (AID 1093).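 Further: MC1000 strain lacking acrAB efflux and sulA so SOS filamentation is blocked; test concentration not given here.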 The conditions noted are these: E. coli DRC41 growth, higher = more signal, called active from +8 up or from −8 down.
The nature of assay [7]: probe aLefty2 binding to arrayed compounds – biochemical, biotinylated probe, 635/667 nm fluorescence, primary screen (AID 1094).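 Further: score merges spot fluorescence near 667 nm with spot signal-to-noise ratio.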 Particulars: small-molecule microarray, higher = more signal.
In assay [8] the test system is Noggin (protein binding on small-molecule microarray). Briefly: small molecules binding Noggin protein – biochemical, 635/667 nm fluorescence, primary screen (AID 1095).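 Further: score merges 667 nm feature fluorescence with signal to noise over triplicate slides.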 Particulars: 635 nm fluorescence, higher = more signal.
The target in assay [9] is Neurogenic locus notch homolog protein 3 (Homo sapiens) (UniProt Q9UM47). Description: small molecules binding NOTCH3 protein – biochemical, 635/667 nm fluorescence, primary screen (AID 1096). Particulars: small-molecule microarray, 635 nm fluorescence, higher = more signal.
Sequence of Neurogenic locus notch homolog protein 3 (Homo sapiens) (Q9UM47 whole entry, looked up): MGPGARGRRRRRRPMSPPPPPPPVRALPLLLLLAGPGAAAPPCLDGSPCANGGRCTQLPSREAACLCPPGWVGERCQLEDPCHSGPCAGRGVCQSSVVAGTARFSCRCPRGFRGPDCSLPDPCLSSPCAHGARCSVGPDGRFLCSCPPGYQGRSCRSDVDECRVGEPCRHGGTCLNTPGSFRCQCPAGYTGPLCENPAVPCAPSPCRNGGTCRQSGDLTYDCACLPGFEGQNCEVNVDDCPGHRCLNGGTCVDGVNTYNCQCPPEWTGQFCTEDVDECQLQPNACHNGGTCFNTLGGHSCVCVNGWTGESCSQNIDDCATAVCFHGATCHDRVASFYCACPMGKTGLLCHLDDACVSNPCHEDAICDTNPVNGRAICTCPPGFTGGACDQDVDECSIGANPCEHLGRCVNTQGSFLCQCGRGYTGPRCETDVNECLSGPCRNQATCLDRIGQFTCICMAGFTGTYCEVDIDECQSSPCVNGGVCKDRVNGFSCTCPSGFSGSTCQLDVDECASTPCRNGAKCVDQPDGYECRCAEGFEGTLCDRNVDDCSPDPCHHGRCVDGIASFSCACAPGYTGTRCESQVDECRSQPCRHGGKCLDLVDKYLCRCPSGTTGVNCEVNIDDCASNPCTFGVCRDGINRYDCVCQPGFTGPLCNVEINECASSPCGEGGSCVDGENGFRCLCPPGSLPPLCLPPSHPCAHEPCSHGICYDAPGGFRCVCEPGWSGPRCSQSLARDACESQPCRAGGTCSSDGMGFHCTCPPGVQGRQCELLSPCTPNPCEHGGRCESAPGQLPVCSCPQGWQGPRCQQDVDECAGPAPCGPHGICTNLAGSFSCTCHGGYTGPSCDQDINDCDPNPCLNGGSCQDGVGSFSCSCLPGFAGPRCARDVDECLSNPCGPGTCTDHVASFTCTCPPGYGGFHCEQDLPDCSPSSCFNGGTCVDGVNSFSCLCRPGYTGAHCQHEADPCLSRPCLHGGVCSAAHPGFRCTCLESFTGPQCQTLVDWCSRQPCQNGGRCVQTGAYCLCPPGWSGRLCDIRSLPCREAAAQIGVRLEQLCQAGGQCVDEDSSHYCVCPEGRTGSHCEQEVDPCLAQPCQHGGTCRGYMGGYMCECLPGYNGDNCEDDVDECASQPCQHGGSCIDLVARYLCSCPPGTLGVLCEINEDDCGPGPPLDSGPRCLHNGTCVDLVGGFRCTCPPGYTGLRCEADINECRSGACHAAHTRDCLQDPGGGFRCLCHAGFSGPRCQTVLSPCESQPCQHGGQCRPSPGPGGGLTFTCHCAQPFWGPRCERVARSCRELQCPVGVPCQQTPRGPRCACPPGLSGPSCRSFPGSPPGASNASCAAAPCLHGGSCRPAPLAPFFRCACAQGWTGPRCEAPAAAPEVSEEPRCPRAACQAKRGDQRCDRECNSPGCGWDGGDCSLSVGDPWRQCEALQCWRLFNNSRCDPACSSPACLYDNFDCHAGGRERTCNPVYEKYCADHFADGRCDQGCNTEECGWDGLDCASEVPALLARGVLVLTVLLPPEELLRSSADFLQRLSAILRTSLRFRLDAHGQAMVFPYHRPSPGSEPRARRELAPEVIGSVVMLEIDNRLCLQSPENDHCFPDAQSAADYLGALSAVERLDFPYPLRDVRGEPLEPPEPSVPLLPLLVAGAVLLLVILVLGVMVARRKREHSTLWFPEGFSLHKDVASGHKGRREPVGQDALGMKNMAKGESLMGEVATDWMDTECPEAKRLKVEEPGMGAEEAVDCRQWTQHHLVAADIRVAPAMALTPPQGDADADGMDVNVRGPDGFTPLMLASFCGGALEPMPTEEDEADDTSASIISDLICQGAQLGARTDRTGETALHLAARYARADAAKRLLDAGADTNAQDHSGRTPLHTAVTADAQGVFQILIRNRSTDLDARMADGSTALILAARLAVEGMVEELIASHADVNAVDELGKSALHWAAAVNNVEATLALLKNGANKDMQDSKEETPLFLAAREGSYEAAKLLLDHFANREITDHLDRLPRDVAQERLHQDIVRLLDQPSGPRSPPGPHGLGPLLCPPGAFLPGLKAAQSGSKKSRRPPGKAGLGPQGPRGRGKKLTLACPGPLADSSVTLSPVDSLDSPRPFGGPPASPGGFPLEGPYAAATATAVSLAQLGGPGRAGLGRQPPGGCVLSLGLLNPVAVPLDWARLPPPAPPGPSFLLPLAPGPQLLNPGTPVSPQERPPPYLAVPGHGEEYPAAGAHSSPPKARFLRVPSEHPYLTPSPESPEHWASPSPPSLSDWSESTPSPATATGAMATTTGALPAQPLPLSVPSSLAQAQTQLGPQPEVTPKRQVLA
Assay [10] is described as follows: probe aEGFR binding to arrayed compounds – biochemical, biotinylated probe, 635/667 nm fluorescence, primary screen (AID 1097).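 Further: probe is a biotinylated anti-EGFR antibody binding compounds printed on slides; score combines fluorescence near 667 nm and signal to noise of each spot.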 Particulars: small-molecule microarray, higher = more signal.
The subject of assay [11] is Plasmodium falciparum Sir2 (PF13_0152, Sir2A). Description: Plasmodium falciparum Sir2A binding compounds – biochemical, small-molecule microarray, 635 nm fluorescence, primary screen (AID 1098).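 Further: score merges spot fluorescence intensity with its signal-to-noise ratio.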 The conditions noted are these: fluorescence 635 nm, higher = more signal.
The nature of assay [12]: probe aDKK1 binding to arrayed compounds – biochemical, biotinylated probe, 635/667 nm fluorescence, primary screen (AID 1099).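 Further: score merges 667nm spot fluorescence with signal to noise across triplicate slides; reference of the scale not given here.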 The conditions noted are these: small-molecule microarray, higher = more signal.
Assay [13] is described as follows: probe aCHRDL2 binding to arrayed compounds – biochemical, biotinylated probe, 635/667 nm fluorescence, primary screen (AID 1100). The conditions noted are these: small-molecule microarray, higher = more signal.
The nature of assay [14]: change in splice reporter luminescence, either direction, cell-based, HEK293, spliceosome inhibition project, primary screen (AID 1101).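 Further: HEK293 cells carrying a splicing-competent luciferase reporter gene; test concentration not given here.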 Particulars: HEK293 splicing luciferase reporter, 24 h, higher = more signal, called active from +8 up or from −8 down. A general note: Reporter assays use an easily measured gene product as a stand-in for the process of interest.
Assay [15] has as its target Fibroblast growth factor 10 (Homo sapiens) (UniProt O15520). Briefly: compounds binding fibroblast growth factor 10 – biochemical, small-molecule microarray, 635 nm fluorescence, primary screen (AID 1102). Particulars: FGF10 binding, fluorescence 635 nm, higher = more signal.
Assay [16] relates to glycogen synthase kinase-3 (GSK3A per assay name; protocol says GSK3B). Briefly: compounds binding glycogen synthase kinase-3 – biochemical, small-molecule microarray, 635 nm fluorescence, GSK3A, primary screen (AID 1103). Further: the record names both GSK3A and GSK3B. Particulars: fluorescence 635 nm, higher = more signal.
Assay [17] addresses Epidermal growth factor receptor (Homo sapiens) (UniProt P00533). Briefly: compounds binding epidermal growth factor receptor – biochemical, small-molecule microarray, 635 nm fluorescence, primary screen (AID 1104).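 Further: score merges 667 nm emission intensity with spot signal to noise over triplicate slides.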 The conditions noted are these: EGFR binding, higher = more signal.
In assay [18] the target is Follistatin-related protein 3 (Homo sapiens) (UniProt O95633). Briefly: compounds binding follistatin-related protein 3 – biochemical, small-molecule microarray, 635 nm fluorescence, primary screen (AID 1105).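 Further: score merges emission near 667 nm and signal to noise per printed spot across three slides.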 The conditions noted are these: FSTL3 binding, higher = more signal.
Sequence of Follistatin-related protein 3 (Homo sapiens) (O95633 whole entry, looked up): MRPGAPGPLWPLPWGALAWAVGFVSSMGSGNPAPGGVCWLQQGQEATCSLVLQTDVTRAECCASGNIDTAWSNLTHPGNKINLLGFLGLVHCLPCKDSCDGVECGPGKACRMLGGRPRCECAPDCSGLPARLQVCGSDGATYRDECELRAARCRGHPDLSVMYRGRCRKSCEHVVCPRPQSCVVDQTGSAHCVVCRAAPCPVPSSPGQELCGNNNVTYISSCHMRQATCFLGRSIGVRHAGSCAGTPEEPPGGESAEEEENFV
Assay [19] deals with Dickkopf-related protein 1 (Homo sapiens) (UniProt O94907). Description: small molecules binding DKK1 protein – biochemical, small-molecule microarray, 635 nm fluorescence scan, primary screen (AID 1106).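 Further: score merges emission near 667 nm with signal to noise over three replicate slides.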 Particulars: higher = more signal.
Sequence of Dickkopf-related protein 1 (Homo sapiens) (O94907 whole entry, looked up): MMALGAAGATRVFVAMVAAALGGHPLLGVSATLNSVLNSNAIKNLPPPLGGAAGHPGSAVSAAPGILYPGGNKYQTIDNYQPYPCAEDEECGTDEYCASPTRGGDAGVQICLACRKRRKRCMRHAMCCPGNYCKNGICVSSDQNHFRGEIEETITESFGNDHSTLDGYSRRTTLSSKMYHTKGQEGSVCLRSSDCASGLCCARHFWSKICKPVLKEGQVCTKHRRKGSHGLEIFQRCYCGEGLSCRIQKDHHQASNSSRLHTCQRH
Assay [20] relates to Inhibin beta A chain (activin A). Briefly: small molecules binding activin A – biochemical, small-molecule microarray, 635 nm fluorescence scan, primary screen (AID 1107).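 Further: mouse activin A protein probed at 4.33 µg/mL on printed slides; score merges bound-protein fluorescence near 667 nm with spot signal-to-noise.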 Particulars: INHBA, higher = more signal.

Active and inactive are the calls of the source.

Sequence of Fibroblast growth factor 10 (Homo sapiens) (O15520 whole entry, looked up): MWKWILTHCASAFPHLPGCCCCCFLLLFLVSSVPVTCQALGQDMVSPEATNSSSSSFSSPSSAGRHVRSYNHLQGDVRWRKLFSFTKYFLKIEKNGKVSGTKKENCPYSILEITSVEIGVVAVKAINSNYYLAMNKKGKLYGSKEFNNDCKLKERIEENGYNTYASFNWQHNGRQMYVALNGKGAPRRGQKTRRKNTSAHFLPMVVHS
Sequence of Epidermal growth factor receptor (Homo sapiens) (P00533 whole entry, looked up): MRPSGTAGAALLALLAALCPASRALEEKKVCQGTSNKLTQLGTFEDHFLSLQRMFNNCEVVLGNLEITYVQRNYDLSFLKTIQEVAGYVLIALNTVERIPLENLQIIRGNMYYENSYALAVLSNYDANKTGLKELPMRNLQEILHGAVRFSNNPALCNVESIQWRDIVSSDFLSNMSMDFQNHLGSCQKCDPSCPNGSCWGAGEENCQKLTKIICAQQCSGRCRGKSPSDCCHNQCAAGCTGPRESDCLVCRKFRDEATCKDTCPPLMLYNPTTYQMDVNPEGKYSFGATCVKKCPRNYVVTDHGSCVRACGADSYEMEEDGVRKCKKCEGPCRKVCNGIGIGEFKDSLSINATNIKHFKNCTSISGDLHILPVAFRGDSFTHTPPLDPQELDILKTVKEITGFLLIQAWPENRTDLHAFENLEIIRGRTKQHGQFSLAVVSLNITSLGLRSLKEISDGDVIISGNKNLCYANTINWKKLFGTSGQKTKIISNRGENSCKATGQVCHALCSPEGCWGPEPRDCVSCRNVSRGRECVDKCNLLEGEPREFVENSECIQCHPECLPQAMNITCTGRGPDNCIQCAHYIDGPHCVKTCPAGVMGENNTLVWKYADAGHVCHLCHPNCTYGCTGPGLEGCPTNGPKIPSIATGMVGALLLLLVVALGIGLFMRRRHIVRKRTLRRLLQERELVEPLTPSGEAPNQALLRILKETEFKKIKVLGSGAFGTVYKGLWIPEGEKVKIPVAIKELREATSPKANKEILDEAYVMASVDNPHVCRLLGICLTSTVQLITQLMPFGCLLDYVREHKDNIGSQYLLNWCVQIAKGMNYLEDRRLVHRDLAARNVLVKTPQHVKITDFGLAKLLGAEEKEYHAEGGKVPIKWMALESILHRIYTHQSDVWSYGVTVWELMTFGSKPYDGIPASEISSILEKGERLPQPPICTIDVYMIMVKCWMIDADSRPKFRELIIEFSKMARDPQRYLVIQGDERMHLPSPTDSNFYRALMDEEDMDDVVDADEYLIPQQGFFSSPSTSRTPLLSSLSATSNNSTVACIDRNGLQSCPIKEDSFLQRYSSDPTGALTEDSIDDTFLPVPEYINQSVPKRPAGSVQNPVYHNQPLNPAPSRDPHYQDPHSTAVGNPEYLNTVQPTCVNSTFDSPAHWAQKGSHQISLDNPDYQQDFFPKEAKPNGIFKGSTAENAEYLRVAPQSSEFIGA
Sequence of Torsin-1A-interacting protein 2 (Homo sapiens) (Q8NFQ8 whole entry, looked up): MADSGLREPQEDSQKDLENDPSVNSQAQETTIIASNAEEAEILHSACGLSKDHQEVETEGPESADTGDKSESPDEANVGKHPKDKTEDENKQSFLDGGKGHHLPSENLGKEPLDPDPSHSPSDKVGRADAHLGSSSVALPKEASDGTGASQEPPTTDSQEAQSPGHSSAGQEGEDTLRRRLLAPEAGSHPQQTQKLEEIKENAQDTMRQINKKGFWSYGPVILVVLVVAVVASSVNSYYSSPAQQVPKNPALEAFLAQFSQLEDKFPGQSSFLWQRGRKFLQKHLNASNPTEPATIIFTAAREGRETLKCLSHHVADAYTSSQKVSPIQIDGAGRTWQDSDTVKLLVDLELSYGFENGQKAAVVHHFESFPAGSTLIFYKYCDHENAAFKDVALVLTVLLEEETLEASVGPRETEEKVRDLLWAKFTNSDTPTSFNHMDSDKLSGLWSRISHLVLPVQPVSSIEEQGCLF

As for `CO[C@H]1O[C@H](CO)[C@@H](OC(=O)Nc2ccccc2)[C@H](OC(=O)c2cc3ccccc3[nH]2)[C@H]1OC(=O)c1cc2ccccc2[nH]1`, the composite z-score in [1] is 0.499; in [5] it was 0.87; in assay [7] it was -0.0107; in assay [8], 0.248; in assay [9], 0.196; in assay [10], 0.0153. For the same compound, the composite z-score in assay [11] is 0.494; in assay [12], 0.576; in [13], 0.759; in assay [15], 1.35; in [16], 0.126; in [17] it was -0.551. In addition, the composite z-score came to 0.306 in assay [18], 0.201 in [19] and 0.9 in [20]. Also, the z-score in assay [2] was -1.63 (inactive); in assay [3] it was -0.562 (inactive); in assay [4], 0.216 (inactive); in assay [6] it was 0.0433 (inactive); in assay [14], -0.447 (inactive).
For the compound `O=C1C2C=CC(C(O)c3cccc(O)c3)N(Nc3ccc([N+](=O)[O-])cc3)C2C(=O)N1c1ccccc1` (stereo not given), the composite z-score was 0.622 in [1]; 1.87 in assay [5]; -0.021 in assay [7]; 0.196 in assay [8]; 0.715 in assay [9]; -0.0041 in [10]. Besides, the composite z-score in assay [11] came to 0.367; in assay [12], 0.158; in [13], 0.451; in assay [15], 1.07; in assay [16] it was 0.672; in assay [17], 0.254. Moreover, the composite z-score was 0.444 in assay [18], 0.239 in [19] and 0.199 in assay [20]. For the same compound, the z-score in assay [2] was 0.706 (inactive); in [3] it was 0.667 (inactive); in [4], 1.3 (inactive); in [6], 0.404 (inactive); in assay [14], 0.663 (inactive).
Take `C[N+](C)(C)CCCCCCNC(=O)[C@@H]1C[C@@H]2C(=O)N3CCC[C@H]3C(=O)N2[C@@H]1c1ccc(O)cc1`: the composite z-score is 1.43 in [1]; 2.9 in assay [5]; -0.0216 in assay [7]; 1.4 in assay [8]; 1.03 in assay [9]; 0.0401 in assay [10]. Further, the composite z-score in assay [11] was 1.1; in assay [12], -0.0891; in assay [13], 0.614; in assay [15] it was 1.37; in assay [16], 1.2; in assay [17], 1.23. In addition, the figures for the composite z-score in [18], in assay [19] and in [20] were 1.46, 1.25 and 0.578, respectively. Further, the z-score in assay [2] is -0.913 (inactive); in assay [3], 0.214 (inactive); in assay [4], -0.696 (inactive); in assay [6] it was 0.2 (inactive); in assay [14], -0.546 (inactive).
In the case of `Cc1ccc(S[C@]2(C(=O)NCCN3CCOCC3)CC(=O)N(Cc3ccccc3Cl)[C@@H]2c2ccc(CO)cc2I)cc1`, the composite z-score was 0.443 in assay [1]; 2.77 in assay [5]; 0.508 in assay [7]; -0.064 in [8]; -0.364 in assay [9]; -0.455 in [10]. Also, the composite z-score in [11] was 1.65; in assay [12] it was -0.831; in assay [13] it was -0.0429; in assay [15], 0.133; in assay [16], -0.207; in assay [17] it was -1.29. For the same compound, the composite z-score in assay [18] was -0.355; in [19], -1.82; in assay [20], 1.07. For the same compound, the z-score is -0.841 (inactive) in [2]; -3.57 (inactive) in [3]; 0.665 (inactive) in assay [4]; -0.373 (inactive) in assay [6]; -0.849 (inactive) in assay [14].
For `O=C1CS(=O)(=O)C(c2cccc([N+](=O)[O-])c2)N1c1ccccc1` (stereo not given), the composite z-score in [1] is -0.0065; in [5], 1.85; in assay [7] it was 0.554; in assay [8], 0.253; in assay [9] it was 0.336; in assay [10], 0.583. In addition, the composite z-score was found to be 0.175 in [11]; 0.913 in [12]; 0.157 in assay [13]; 1.03 in assay [15]; 0.117 in assay [16]; 0.591 in assay [17]. The results for the composite z-score in [18], in assay [19] and in assay [20] were 0.6, 0.625 and 0.32, respectively. Moreover, the z-score in [2] was -2.58 (inactive); in assay [3], -2.56 (inactive); in [4], -0.811 (inactive); in [6], 0.672 (inactive); in assay [14], -0.856 (inactive).
Regarding `O=C1C2C=CC(C(O)c3ccco3)N(Nc3ccccc3F)C2C(=O)N1c1ccccc1` (stereo not given), the composite z-score in assay [1] is -0.281; in [5], 2.46; in [7], 0.0686; in assay [8], -0.221; in [9], 0.569; in [10], -0.0435. For the same compound, the composite z-score in assay [11] was 0.926; in assay [12], 0.497; in assay [13], 1.01; in assay [15], 0.285; in assay [16], 0.179; in assay [17], -0.14. Moreover, the composite z-score in [18] was 0.338; in [19], 0.326; in assay [20] it was 0.75. In addition, the z-score in [2] was 0.252 (inactive); in assay [3], 0.512 (inactive); in assay [4], -0.119 (inactive); in assay [6], -1.47 (inactive); in [14] it was 0.901 (inactive).
`CCCC[C@@H]1C[C@H]1[C@@H](NC(=O)c1cccs1)c1ccccc1C(F)(F)F`: the composite z-score in assay [1] was 0.72; in [5] it was 3.12; in assay [7] it was 0.0864; in [8] it was -0.597; in assay [9], 0.168; in [10] it was 0.0695. For the same compound, the composite z-score was 0.67 in assay [11]; 0.445 in [12]; 0.49 in [13]; -0.0251 in [15]; 1.23 in assay [16]; -0.531 in assay [17]. Also, the composite z-score in [18] was -0.697; in [19], -0.291; in assay [20] it was 0.978. Moreover, the z-score in [2] is 0.0064 (inactive); in assay [3], -1.94 (inactive); in assay [4], 1.08 (inactive); in assay [6], -0.0873 (inactive); in assay [14] it was -0.701 (inactive).
Take `C=C(C(=O)CC[C@H](OC(=O)c1ccccc1-c1ccccc1C(=O)O)c1cccc(OCCO)c1)C(C)C`: the composite z-score in assay [1] was 0.0697; in assay [5] it was -0.138; in assay [7] it was -0.191; in assay [8], 0.437; in assay [9], 0.324; in [10] it was -0.18. For the same compound, the composite z-score in [11] was 0.627; in assay [12], 0.414; in assay [13], -0.265; in [15] it was 0.353; in assay [16], -0.418; in assay [17], -0.803. Further, the composite z-score in assay [18] worked out at 0.0151; in [19], 0.0159; in assay [20] it was 0.495. The z-score was 0.521 (inactive) in assay [2]; -0.561 (inactive) in assay [3]; -0.518 (inactive) in assay [4]; -0.164 (inactive) in [6]; -0.369 (inactive) in [14].
Consider `O=C(c1ccccc1)N1C(=O)[C@]2(Cc3ccccc31)N=C(c1ccc(OCCCO)cc1)O[C@@H]2c1ccccc1`, for which the composite z-score in [1] is 1.54; in assay [5] it was 3.25; in assay [7], -0.0059; in [8] it was 1.12; in assay [9], 1.07; in [10], -0.157. In addition, the composite z-score in assay [11] was 1.2; in assay [12] it was -0.0088; in assay [13], 0.339; in assay [15] it was 1.42; in assay [16] it was 1.31; in assay [17] it was 0.0998. Moreover, the values for the composite z-score in [18], in [19] and in assay [20] were 0.554, 0.405 and 0.0538, respectively. The z-score in [2] is 0.525 (inactive); in assay [3], 0.171 (inactive); in assay [4] it was 3.7 (inactive); in assay [6], 0.0249 (inactive); in [14] it was -0.936 (inactive).

Source of the values: PubChem BioAssay.
